{"source": "ChEMBL document CHEMBL1157539", "about": "“Thousands of chemical starting points for antimalarial lead identification” (Nature, 2010)", "format_in_all_cases": "functional", "key": {"Plasmodium falciparum [1]": {"tested_on": "Plasmodium falciparum", "experiment": "GSK_TCMDC: Inhibition of Plasmodium falciparum 3D7 in whole red blood cells, using parasite LDH activity as an index of growth. Test compounds present at 2uM"}, "Plasmodium falciparum [2]": {"tested_on": "Plasmodium falciparum", "experiment": "GSK_TCMDC: Inhibition of Plasmodium falciparum Dd2 in whole red blood cells, using parasite LDH activity as an index of growth. Test compounds present at 2uM"}, "HepG2": {"tested_on": "HepG2", "experiment": "GSK_TCMDC: Percent inhibition of human HepG2 cell line. Test compounds present at 10uM."}}}
{"smiles": "CCCCCCCCCCNCC(O)c1ccc(O)c(C(=O)OC)c1", "note": "(stereo not given)", "values": [{"measurement": "Inhibition", "setting": "Plasmodium falciparum [1]", "value": 97, "unit": "%"}, {"measurement": "Inhibition", "setting": "Plasmodium falciparum [2]", "value": 97, "unit": "%"}, {"measurement": "Inhibition", "setting": "HepG2", "value": 3, "unit": "%"}]}
{"smiles": "O=C(O)C(F)(F)F.O=[N+]([O-])c1ccc(Oc2ccccc2CNCC2CCN(CC3CCCCC3)CC2)cc1", "values": [{"measurement": "Inhibition", "setting": "Plasmodium falciparum [1]", "value": 89, "unit": "%"}, {"measurement": "Inhibition", "setting": "Plasmodium falciparum [2]", "value": 28, "unit": "%"}, {"measurement": "Inhibition", "setting": "HepG2", "value": 40, "unit": "%"}]}
{"smiles": "CCN1CCC(NCc2ccc(-c3ccc(Cl)cc3)cc2)CC1", "values": [{"measurement": "Inhibition", "setting": "Plasmodium falciparum [1]", "value": 100, "unit": "%"}, {"measurement": "Inhibition", "setting": "Plasmodium falciparum [2]", "value": 33, "unit": "%"}, {"measurement": "Inhibition", "setting": "HepG2", "value": 25, "unit": "%"}]}
{"smiles": "Cc1ccnc(-n2c(C)cc(C=C3SC(=Nc4ccccc4)N(Cc4ccco4)C3=O)c2C)c1", "values": [{"measurement": "Inhibition", "setting": "Plasmodium falciparum [1]", "value": 99, "unit": "%"}, {"measurement": "Inhibition", "setting": "Plasmodium falciparum [2]", "value": 98, "unit": "%"}, {"measurement": "Inhibition", "setting": "HepG2", "value": 0, "unit": "%"}]}
{"smiles": "CC(C)C[C@@H](/C=N/NC(N)=O)NC(=O)[C@H](CC(C)C)NC(=O)[C@H](CC(C)C)NC(=O)OCc1ccccc1", "values": [{"measurement": "Inhibition", "setting": "Plasmodium falciparum [1]", "value": 100, "unit": "%"}, {"measurement": "Inhibition", "setting": "Plasmodium falciparum [2]", "value": 99, "unit": "%"}, {"measurement": "Inhibition", "setting": "HepG2", "value": 41, "unit": "%"}]}
{"smiles": "O=C(CCCc1ccccc1)Nc1cccc(N2CCC(N3CCN(c4ccccc4O)CC3)CC2)c1", "values": [{"measurement": "Inhibition", "setting": "Plasmodium falciparum [1]", "value": 98, "unit": "%"}, {"measurement": "Inhibition", "setting": "Plasmodium falciparum [2]", "value": 41, "unit": "%"}, {"measurement": "Inhibition", "setting": "HepG2", "value": 31, "unit": "%"}]}
{"smiles": "COc1ccc2nc(-c3cc(-c4ccc(NC(=O)CN5CCOCC5)cc4)cnc3N)[nH]c2c1", "values": [{"measurement": "Inhibition", "setting": "Plasmodium falciparum [1]", "value": 100, "unit": "%"}, {"measurement": "Inhibition", "setting": "Plasmodium falciparum [2]", "value": 72, "unit": "%"}, {"measurement": "Inhibition", "setting": "HepG2", "value": 52, "unit": "%"}]}
{"smiles": "COCCNCc1ccc(-c2ccc(CNc3ccc4ncccc4c3)cc2)cc1.O=C(O)C(F)(F)F", "values": [{"measurement": "Inhibition", "setting": "Plasmodium falciparum [1]", "value": 85, "unit": "%"}, {"measurement": "Inhibition", "setting": "Plasmodium falciparum [2]", "value": 4, "unit": "%"}, {"measurement": "Inhibition", "setting": "HepG2", "value": 41, "unit": "%"}]}
{"smiles": "CC(C)CNCc1ccc(-c2cccc(-c3nc4ccccc4[nH]3)c2)cc1.O=C(O)C(F)(F)F", "values": [{"measurement": "Inhibition", "setting": "Plasmodium falciparum [1]", "value": 99, "unit": "%"}, {"measurement": "Inhibition", "setting": "Plasmodium falciparum [2]", "value": 98, "unit": "%"}, {"measurement": "Inhibition", "setting": "HepG2", "value": 53, "unit": "%"}]}
{"smiles": "COc1ccc(NC(=O)/C=C/c2cc(Br)ccc2F)cc1OCCN(C(C)C)C(C)C.O=C(O)C(F)(F)F", "values": [{"measurement": "Inhibition", "setting": "Plasmodium falciparum [1]", "value": 100, "unit": "%"}, {"measurement": "Inhibition", "setting": "Plasmodium falciparum [2]", "value": 14, "unit": "%"}, {"measurement": "Inhibition", "setting": "HepG2", "value": 22, "unit": "%"}]}
